Assay [1] is described as follows: Her2 expression decrease, cell viability multiplex – SKBR3 breast tumor cells, AlphaScreen, ATP viability, primary screen (AID 461).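 On Her2 level: lower value means less Her2 protein in the cells.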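 On viability: percent of carrier control wells set as 100% viability.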 The following applies: SKBR3 Her2 protein level, 18-24 h, measured here: SKBR3 viability, ATP luminescence, at 10 µM. For orientation: Bead proximity is the source of the signal in Alpha formats.
Assay [2] concerns the target Receptor tyrosine-protein kinase erbB-2 (Homo sapiens) (UniProt P04626). The assay is described as above. The following applies: 18-24 h, at 10 µM, stronger effect = lower value.
Assay [3] in a line: reduced viability of SK-BR-3 breast cancer cells – cell-based, 24 h, human, pilot screen (AID 572;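 active means viability at or below 10% of carrier control in both of two separate runs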;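 further: compound exposure lasted between 18 and 24 h rather than exactly 24 h; 100% = carrier-treated control wells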). The following applies: SK-BR-3 viability, CellTiter-Glo luminescence, at 10 µM, stronger effect = lower value.
A short description of assay [4]: HUVEC growth inhibition – cell-based, human, primary screen (AID 575;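 active means viability at or below 30% in both replicate assays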;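 further: 100% = median of untreated cell wells with 0.1% DMSO on each plate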). The following applies: HUVEC proliferation, CellTiter-Glo luminescence, 72 h; at 10 µM; stronger effect = lower value. A general note: ATP-based viability assays read luminescence as a measure of living cells.
Assay [5] can be described thus: H69AR cell proliferation blockers – human, duplicate replicates, primary screen (AID 580;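 active means viability at or under a set limit in both replicates, limit being median viability minus 3 SD, cut at about 48% in these data, passing the limit was not always enough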;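 further: 100% = mean luminescence of untreated wells and 0% = no signal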). Particulars: H69AR lung tumor cells viability, ATP luminescence, 72 h; at 10 µM; stronger effect = lower value.
The nature of assay [6]: MRP1 drug-resistance reversers in H69AR cells – cell-based, doxorubicin co-treatment, pilot screen (AID 601;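 active means viability loss from added drug above about 55%, and viability with drug at most 40%, in both replicates, limit read from the data, passing the limit was not always enough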). Particulars: CellTiter-Glo, 72 h, at 10 µM; for differential viability (reversal): stronger effect = higher value.
Assay [7] is described as follows: yeast transport mutant growth inhibition pilot in 384-well plates, post-Golgi transport modulator project (AID 636; in the data active means inhibition above about 31%). Particulars: absorbance 615 nm, about 18 h, stronger effect = higher value.
Assay [8] can be described thus: growth suppression of yeast trafficking mutant, preliminary HTS, modulators of trafficking downstream of Golgi apparatus project, 1536-format plate, OD 615 nm (AID 637; in the data active means inhibition above about 30%). Particulars: yeast transport mutant growth, absorbance 615 nm, 18 h; stronger effect = higher value.
Assay [9] in a line: S. cerevisiae growth inhibition in permissive medium (OD615), pilot counter-assay for S. cerevisiae lifespan shortening project, permissive growth control (AID 705;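 active means growth inhibition above 25% in both replicates, a cutoff set 3 SD above the mean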). The following applies: OD615, 24 h, at 10 µM, stronger effect = higher value.
Assay [10] is described as follows: S. cerevisiae growth inhibition in restrictive medium, OD615, pilot screen, restrictive growth control, yeast lifespan reduction project (AID 706;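 active means growth inhibition above a set limit, 3 SD over mean compound inhibition, in both replicates, cut at about 43% in these data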;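 further: modified DeaD lifespan yeast strain shifted to restrictive glucose medium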). The following applies: OD615, 48 h, at 10 µM, stronger effect = higher value.
The nature of assay [11]: doxorubicin toxicity protection in MRP-1 cells – H69AR cells, CellTiter-Glo, duplicate, MRP-1 activator project, pilot screen (AID 807;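 active means viability increase at or above a cutoff of the median across tested compounds plus 3 SD, cut at about 8.5% in these data, passing the limit was not always enough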;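 further: compound pretreatment 18-22 h then 72 h combined with doxorubicin; 0% = doxorubicin alone and 100% = vehicle without doxorubicin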). Particulars: H69AR viability with doxorubicin, CellTiter-Glo luminescence; at 10 µM; stronger effect = higher value.
A short description of assay [12]: viability of HCT116 without oncogenic beta-catenin – human colon tumor cells, pilot screen (AID 823;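 active means cell viability at or below a set limit in both duplicate runs, the limit being the all-compound median minus 4 SD, cut at about 23% in these data, passing the limit was not always enough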;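 further: 0% = wells killed by 20 µM Hyamine and 100% = untreated DMSO cell wells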). The following applies: HCT116 beta-catenin knockout viability, CellTiter-Glo, 60 h; at 10 µM; stronger effect = lower value.
The nature of assay [13]: viability of PTEN-null HCT116 cells – cell-based, HCT116 clonal line, CellTiter-Glo, pilot screen (AID 824;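 active means viability at or below 27.92% in each of two runs, the all-compound median minus 4 SD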;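 further: 0% = 20 µM Hyamine control and 100% = vehicle cell control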). The following applies: HCT116 PTEN-deleted viability, 60 h, at 10 µM, stronger effect = lower value.
Assay [14] can be described thus: RAM pathway blockade in budding yeast – dse1pr::URA3 reporter, 5-FOA selection, pilot screen (AID 869;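 active means inhibition over a set limit, the all-compound mean plus 3 SD, in both replicate runs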;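 further: 0% = DMSO wells with no growth and 100% = 10 µM 1-NA-PP1 with full growth; RAM network block rescues cells from 5-FOA so hits raise OD615 growth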). Particulars: S. cerevisiae dse1pr::URA3 5-FOA growth, OD615, 2 d; at 10 µM; stronger effect = higher value; strain carries analog-sensitive mutant Cbk1 kinase.
Where [15] appears, read: H69AR cells + 2 uM doxorubicin, measured here: viability with 2 uM doxorubicin, stronger effect = lower value.
The mark [16] stands for this setting: H69AR cells, compound alone cytotoxicity.

Inconclusive results are not listed. Calls of active or inactive are those of the source.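 How the source made its calls, unless noted: active means Her2 level under about 52% in both replicate screens, with viability over 70% of control (limit read from the data); inconclusive means Her2 under the limit in one screen only, or viability under 70%; inactive means Her2 level above the set limit.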

The record followed here is PubChem BioAssay.

Receptor tyrosine-protein kinase erbB-2 (Homo sapiens), sequence (P04626 whole entry, looked up): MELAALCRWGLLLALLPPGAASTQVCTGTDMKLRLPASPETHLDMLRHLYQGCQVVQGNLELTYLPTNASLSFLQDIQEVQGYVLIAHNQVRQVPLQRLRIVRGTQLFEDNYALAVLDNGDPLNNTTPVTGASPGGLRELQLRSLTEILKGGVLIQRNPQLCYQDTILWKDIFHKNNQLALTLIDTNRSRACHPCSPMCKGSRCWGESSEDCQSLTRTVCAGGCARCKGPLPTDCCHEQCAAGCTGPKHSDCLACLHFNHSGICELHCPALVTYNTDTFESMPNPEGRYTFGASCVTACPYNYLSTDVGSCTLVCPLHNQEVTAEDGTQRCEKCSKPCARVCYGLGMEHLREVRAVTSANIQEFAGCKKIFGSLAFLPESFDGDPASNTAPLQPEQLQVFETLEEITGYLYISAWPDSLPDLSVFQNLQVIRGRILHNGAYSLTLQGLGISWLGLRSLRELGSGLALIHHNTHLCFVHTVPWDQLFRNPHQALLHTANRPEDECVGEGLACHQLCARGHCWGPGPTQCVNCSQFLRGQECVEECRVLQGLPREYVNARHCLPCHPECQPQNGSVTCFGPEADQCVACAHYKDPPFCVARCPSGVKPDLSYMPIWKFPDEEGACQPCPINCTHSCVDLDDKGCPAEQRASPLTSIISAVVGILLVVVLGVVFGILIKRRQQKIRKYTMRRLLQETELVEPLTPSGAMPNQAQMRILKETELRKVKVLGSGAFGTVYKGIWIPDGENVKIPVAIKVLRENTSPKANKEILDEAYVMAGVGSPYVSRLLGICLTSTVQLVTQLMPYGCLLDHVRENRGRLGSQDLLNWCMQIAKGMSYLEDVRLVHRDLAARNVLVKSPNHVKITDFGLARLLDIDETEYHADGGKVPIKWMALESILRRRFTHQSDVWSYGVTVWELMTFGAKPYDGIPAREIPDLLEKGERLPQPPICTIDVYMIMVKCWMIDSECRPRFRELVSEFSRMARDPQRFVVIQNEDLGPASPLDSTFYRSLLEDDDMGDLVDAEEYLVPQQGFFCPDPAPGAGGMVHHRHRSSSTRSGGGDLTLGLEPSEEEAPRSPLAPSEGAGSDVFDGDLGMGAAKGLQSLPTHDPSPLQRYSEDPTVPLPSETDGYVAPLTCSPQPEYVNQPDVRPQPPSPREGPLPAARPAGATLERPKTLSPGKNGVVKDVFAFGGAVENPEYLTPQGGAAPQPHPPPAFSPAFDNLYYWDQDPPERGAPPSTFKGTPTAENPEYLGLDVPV

A word on the viability: it is a read-out of living cells in per cent, often relative to untreated cells. The inhibition is the drop in the measured response relative to a control, in per cent. `CC(C)COC(=O)C1C2C=CC3(CN(C(C)c4ccc(Br)cc4)C(=O)C13)O2` (centres undefined): the viability is 114% in [1]; 114% (inactive) in assay [3]; 101% (inactive) in assay [4]; 94.9% (inactive) in assay [5]; 83.6% in assay [6] (setting [15]); 94.9% in [6] (setting [16]). Further, the viability in assay [12] was 98.3% (inactive); in assay [13] it was 95.8% (inactive). Also, the Her2 level in [2] is 100% (inactive). The differential viability (reversal) in assay [6] (H69AR cells + 2 uM doxorubicin) is 11.3% (inactive). Also, the inhibition in [7] was -6.53% (inactive); in assay [8], -5.74% (inactive); in assay [14] it was 0.915% (inactive). Besides, the growth inhibition in assay [9] was -9.09% (inactive); in assay [10], 5.3% (inactive). Also, the viability increase in assay [11] was -2.82% (inactive).
Turning to `Cc1csc(NC(=O)CSc2nnc(Cc3cccn3C)n2-c2ccc(F)cc2)n1`, the viability in assay [1] was 77.5%; in assay [3], 77.5% (inactive); in assay [4], 84.8% (inactive); in assay [5] it was 89.8% (inactive); in assay [6] (setting [15]) it was 88.8%; in assay [6] (setting [16]), 89.8%. Besides, the viability in [12] is 94% (inactive); in assay [13], 95.5% (inactive). For the same compound, in assay [2], the Her2 level was 94% (inactive). In addition, the differential viability (reversal) in assay [6] (H69AR cells + 2 uM doxorubicin) was 1.05% (inactive). Also, the inhibition in assay [7] was 4.67% (inactive); in assay [8], -1.64% (inactive); in assay [14], 4.11% (inactive). The growth inhibition was -9.58% (inactive) in assay [9] and -0.31% (inactive) in [10]. In assay [11], the viability increase is -2.25% (inactive).
Regarding `CCn1c(SCC(=O)Nc2ccc3c(c2)OCO3)nc2c(c1=O)SC(C)C2` (centres undefined), the viability in assay [1] is 92.5%; in assay [3] it was 92.5% (inactive); in [4] it was 81% (inactive); in assay [5] it was 84.7% (inactive); in assay [6] (setting [15]) it was 83.2%; in assay [6] (setting [16]), 84.7%. The viability was 99.9% (inactive) in [12] and 96.8% (inactive) in assay [13]. Also, in [2], the Her2 level was 102% (inactive). In addition, the differential viability (reversal) in assay [6] (H69AR cells + 2 uM doxorubicin) was 1.51% (inactive). Further, the values for the inhibition in assay [7], in [8] and in assay [14] were -4.67% (inactive), -2% (inactive) and 1.63% (inactive), respectively. The figures for the growth inhibition in [9] and in assay [10] were -7.09% (inactive) and -23.1% (inactive), respectively. Also, in assay [11], the viability increase was -2.42% (inactive).
In the case of `Fc1ccc(C2C3=C(Nc4ncnn42)c2ccccc2OC3c2ccncc2)cc1` (centres undefined), the viability was 85.5% in assay [1], 85.5% (inactive) in [3], 86.7% (inactive) in assay [4] and 78.8% (inactive) in assay [5]. The Her2 level in assay [2] is 85.5% (inactive). Moreover, the inhibition in [7] is -2.11% (inactive); in assay [8] it was -3.71% (inactive).
With `Cn1cccc1Cc1nnc(SCC(=O)N2CCOCC2)n1-c1ccc(F)cc1`, the viability was 88.5% in [1]; 88.5% (inactive) in [3]; 106% (inactive) in [4]; 99.7% (inactive) in assay [5]; 88.3% in assay [6] (setting [15]); 99.7% in [6] (setting [16]). In addition, the values for the viability in assay [12] and in assay [13] were 102% (inactive) and 94.3% (inactive), respectively. In assay [2], the Her2 level is 104% (inactive). For the same compound, the differential viability (reversal) in assay [6] (H69AR cells + 2 uM doxorubicin) is 11.4% (inactive). The results for the inhibition in assay [7], in assay [8] and in assay [14] were -6.93% (inactive), 0.33% (inactive) and -0.47% (inactive), respectively. Moreover, the growth inhibition in assay [9] was 5.02% (inactive); in assay [10], 19.7% (inactive). Moreover, in [11], the viability increase was -1.33% (inactive).
For `C=CCSc1nnc2n(-c3ccccc3OC)c(=O)c3c4c(sc3n12)CCC4`, the viability in [1] was 83.5%; in assay [3], 83.5% (inactive); in [4] it was 79.9% (inactive); in [5], 89.1% (inactive). Moreover, in [2], the Her2 level is 100% (inactive). Also, the inhibition was -0.67% (inactive) in [7] and -0.95% (inactive) in [8].
`CCN(CC)CC(=O)Nc1ccc(-c2nc3cc(NC(=O)CN(CC)CC)ccc3o2)cc1`: the viability is 91% in assay [1]; 91% (inactive) in assay [3]; 3.96% (active) in assay [4]; 58.6% in assay [6] (setting [15]); 44.2% in [6] (setting [16]). In addition, the Her2 level in [2] was 82.5% (inactive). In addition, the differential viability (reversal) in assay [6] (H69AR cells + 2 uM doxorubicin) is -14.4% (inactive). Moreover, the inhibition was -2.13% (inactive) in [7] and -9.34% (inactive) in assay [8].
As for `COc1ccc(OC)c(NC(=O)CCNS(=O)(=O)c2cccs2)c1`, the viability in assay [1] was 95%; in assay [3], 95% (inactive); in assay [4] it was 92.4% (inactive); in assay [5], 99.8% (inactive); in assay [6] (setting [15]), 94.2%; in assay [6] (setting [16]), 99.8%. The viability in [13] is 96.1% (inactive). In addition, in [2], the Her2 level was 103% (inactive). Moreover, the differential viability (reversal) in assay [6] (H69AR cells + 2 uM doxorubicin) was 5.6% (inactive). Also, the inhibition in assay [7] was -3.6% (inactive); in [8], 23.3% (inactive); in assay [14], 2.21% (inactive). Moreover, the growth inhibition in [9] was -2.31% (inactive); in assay [10] it was 13.9% (inactive). The viability increase in [11] is -2.82% (inactive).
Take `N#Cc1c(NC(=O)COC(=O)C2CC3C=CC2C3)oc(-c2ccccc2)c1-c1ccccc1` (centres undefined): the viability in assay [1] was 106%; in [3], 106% (inactive); in [4] it was 78.1% (inactive); in assay [5], 44.6% (active); in assay [6] (setting [15]) it was 68.1%; in assay [6] (setting [16]) it was 44.6%. For the same compound, the viability in assay [12] is 92.3% (inactive). Further, the Her2 level in [2] is 80% (inactive). Also, the differential viability (reversal) in assay [6] (H69AR cells + 2 uM doxorubicin) is -23.4% (inactive). The inhibition in [7] is -0.26% (inactive); in assay [8] it was -0.36% (inactive); in [14], 3.41% (inactive). For the same compound, the figures for the growth inhibition in [9] and in assay [10] were -17.5% (inactive) and -14.6% (inactive), respectively. Besides, the viability increase in assay [11] is -5.47% (inactive).
Turning to `CCOC(=O)C1CCCN(c2c(Nc3ccc(C)c(C)c3)c(=O)c2=O)C1` (centres undefined), the viability in assay [1] is 84%; in assay [3] it was 84% (inactive); in assay [4], 91.7% (inactive); in assay [5], 87.6% (inactive). The Her2 level in assay [2] was 99% (inactive). Also, the inhibition in assay [7] was 0% (inactive); in [8] it was -4.43% (inactive).
Regarding `O=C(NCc1nnc(SCC(=O)N2CCC(Cc3ccccc3)CC2)o1)c1ccccc1F`, the viability is 85% in assay [1]; 85% (inactive) in [3]; 74.5% (inactive) in assay [4]; 98.8% (inactive) in [5]; 94.8% in assay [6] (setting [15]); 98.8% in assay [6] (setting [16]). In addition, the figures for the viability in assay [12] and in assay [13] were 90.2% (inactive) and 92.2% (inactive), respectively. The Her2 level in [2] was 96.5% (inactive). Moreover, the differential viability (reversal) in [6] (H69AR cells + 2 uM doxorubicin) is 3.91% (inactive). Also, the inhibition is 1.6% (inactive) in assay [7], 3.11% (inactive) in assay [8] and 1.69% (inactive) in [14]. Besides, the growth inhibition in [9] is 5.21% (inactive); in assay [10], 17.2% (inactive). The viability increase in assay [11] was -0.76% (inactive).
Take `CCc1nc(N)nc(N)c1-c1ccc(Cl)cc1`: the viability was 103% in assay [1]; 103% (inactive) in [3]; 117% (inactive) in [4]; 95.8% in assay [6] (setting [15]); 35.9% in assay [6] (setting [16]). Further, the Her2 level in [2] was 79% (inactive). Also, the differential viability (reversal) in [6] (H69AR cells + 2 uM doxorubicin) is -59.9% (inactive).
In the case of `O=c1[nH]c(=O)n([C@H]2C[C@H](O)[C@@H](CO)O2)cc1F`, the viability in assay [1] is 89%; in [3] it was 89% (inactive); in assay [4], 51.3% (inactive); in assay [6] (setting [15]) it was 57%; in [6] (setting [16]) it was 16.4%. Further, the Her2 level in [2] was 74% (inactive). Further, the differential viability (reversal) in [6] (H69AR cells + 2 uM doxorubicin) was -40.6% (inactive).
